# The full ranking holds about 33,000 sequences; the median of “E-score (-0.5 to 0.5)” is about -0.0034, and the highest 2% start at about 0.25. The sample holds the highest values, similar sequences and a random draw of the others, so the mix is not that of the screen.
# Target: T1, Yap3 (UniProt P38749)
# T1 sequence: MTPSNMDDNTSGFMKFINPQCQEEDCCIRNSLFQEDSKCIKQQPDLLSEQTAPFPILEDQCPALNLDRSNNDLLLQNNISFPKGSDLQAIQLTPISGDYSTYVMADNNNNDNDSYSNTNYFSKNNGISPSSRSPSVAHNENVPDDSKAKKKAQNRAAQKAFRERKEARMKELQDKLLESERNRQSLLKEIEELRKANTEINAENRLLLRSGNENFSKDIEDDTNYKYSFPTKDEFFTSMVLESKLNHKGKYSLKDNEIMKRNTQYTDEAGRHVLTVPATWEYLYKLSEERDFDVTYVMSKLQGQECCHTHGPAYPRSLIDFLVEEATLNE
# Experiment: PBM E-score (8-mer binding enrichment) (E-score (-0.5 to 0.5)); higher = stronger / more preferred TF binding
# Settings: protein concentration: 100 nM; construct: GST-full length
# Description: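 Universal 'all 10-mer' protein binding microarrays (Agilent AMADID 015681) probed with GST-tagged S. cerevisiae TFs (full-length or DBD) made by in vitro transcription/translation (PURExpress), about 100-200 nM. Bound TF was detected with fluorescent anti-GST. Each ungapped 8-mer (which stands for itself and its reverse complement) is scored by the PBM enrichment score (E-score), a modified Wilcoxon-Mann-Whitney statistic from -0.5 to +0.5, computed with the Universal PBM Analysis Suite. Scale: above 0.35 generally sequence-specific binding.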
row,Sequence,PBM E-score
1,AAATTAGT,0.283
2,GAATAAGA,0.109
3,AAACAGCG,0.2
4,ACAGACCG,-0.0661
5,CAATAGAC,0.111
6,TATAACCA,0.269
7,GTAATCTA,0.319
8,TATCAAAA,0.23
9,ACAAATTA,0.242
10,CCTGATTA,0.18
11,AGCAACTA,0.143
12,TAATAAAA,0.324
13,CACCAGAG,-0.215
14,ATTAGATC,0.0781
15,GAAAAACC,0.136
16,ATGAATTG,0.208
17,CCTAAGGC,-0.38
18,GGATGATA,0.122
19,GAGACGGC,-0.138
20,ACGCGTTA,0.0763
21,AAGCGTTC,-0.0829
22,TAACTAAA,0.165
23,CTTACTCA,0.164
24,TATTCACA,0.27
25,ATCGCTGG,-0.223

row,Sequence,PBM E-score
1,AGTAAATG,0.0753
2,GTTACTGA,0.106
3,ACCTGGTC,-0.115
4,CATAAGTC,0.112
5,ACTATTTC,0.224
6,GCTATTAA,0.103
7,AATATCTA,0.0725
8,GGTAATAA,0.165
9,TAATCCAA,0.24
10,CAAGGATG,-0.0177
11,ACAGAAAA,0.198
12,CAATTATG,0.214
13,AATAACAC,0.288
14,AATCCTGC,0.0275
15,GCATGATA,0.184
16,ACAACAGA,-0.0683
17,ATAGGGCC,-0.174
18,CTACGTTA,0.0868
19,GTCAGCAC,-0.0445
20,GGTTTATA,0.0813
21,AAGCTAAC,0.0596
22,ACCATGCG,0.0314
23,AATTAAGA,0.154
24,GAGAGCGA,-0.166
25,CTGTTTCA,0.0525

row,Sequence,PBM E-score
1,AATATTCT,0.133
2,GCAAATTA,0.262
3,ACTAAGAA,0.205
4,ACTAATTA,0.362
5,CAGTGAAC,0.161
6,AATGCAAG,0.0231
7,AAAAATTT,0.145
8,AAAGAACC,0.0747
9,CCTTACTA,0.281
10,ATTCGTAA,0.292
11,TAACGGAA,0.276
12,GCGTGGCC,-0.3
13,AGAGGTAT,0.256
14,ATTAATTG,0.245
15,CTTTATTA,0.199
16,TAATCAAA,0.285
17,AATGAGAC,-0.0964
18,ATTGTTTA,0.0804
19,AACAAATA,0.25
20,AGTAATTA,0.307
21,AATTACGC,0.208
22,GTTCACAA,0.043
23,AGATTACG,0.213
24,TACGGATA,0.0129
25,GAACGGAA,0.0365

row,Sequence,PBM E-score
1,ACGAATAT,0.212
2,TACTATAA,0.266
3,GATGAATA,0.242
4,ACGTGCTC,-0.0391
5,AAATACAT,0.154
6,AATTACGA,0.33
7,CTTTACTA,0.22
8,ATCTATCC,0.00162
9,CTGTATGC,-0.0877
10,CAGTATGA,0.143
11,AAGAAGCA,0.119
12,ATGTAGCA,-0.00878
13,AAAATAAA,0.204
14,GAAAGCAC,0.112
15,TATTACAA,0.209
16,CCGCTCGC,-0.178
17,CTAATACA,0.25
18,CGGATGAC,0.0307
19,GTGCACTA,0.0636
20,CGTCGCGA,0.141
21,AGTGCGCG,-0.0557
22,CTGATTAA,0.203
23,AAATTAAT,0.229
24,CTGTAACA,-0.0647
25,ATTGGTTG,0.118

row,Sequence,PBM E-score
1,CGGTATAA,0.18
2,CTGACTAA,0.392
3,AAATTATC,0.251
4,CCCCCTAA,-0.291
5,ATTTGATA,0.273
6,CCTAACAG,0.0154
7,ATATCAAT,0.268
8,TCGTCGAA,0.0355
9,AATGTTGC,0.0681
10,AAAAGTGA,0.132
11,CAATCAAC,0.217
12,ACATGATC,0.115
13,CCTCGCAC,-0.133
14,ATTTCGAA,0.261
15,ACAAAGTG,0.0611
16,GCAAAACC,-0.0668
17,CGAGCATC,0.00988
18,AATTGTTC,0.257
19,AAGCTGAG,0.0158
20,CTTTGATA,0.189
21,ATCAATTC,-0.0493
22,AGTTGAAC,0.00888
23,GTTGGTAA,0.149
24,ACGTATTG,0.111
25,ATAATAAA,0.277

row,Sequence,PBM E-score
1,ACTTTATC,0.169
2,AGCTCTAT,0.0447
3,GAGGTCTA,-0.165
4,CATATATG,0.126
5,ATATTAGA,0.175
6,GTTAATAA,0.223
7,ATACATTA,0.266
8,GGTCCACC,-0.329
9,CGAGTGTA,-0.0629
10,ATTGCAGG,0.073
11,TATTACGA,0.326
12,ATTTAATG,0.282
13,ATTACGGG,0.0809
14,TAATACAA,0.279
15,CCTTAAAG,0.06
16,AGAGCCCA,-0.112
17,AGACGCCG,-0.0447
18,TAGGGCAA,-0.0175
19,GTAGATTA,0.245
20,GATTTCGA,0.12
21,AATTACGG,0.235
22,AAACCCTT,0.0938
23,GTTTATAA,0.224
24,CTAATCAG,0.0826
25,TGCAATAA,0.272

row,Sequence,PBM E-score
1,GGACGTAA,-0.0155
2,GCGTCCCA,-0.121
3,AAGATAAC,0.111
4,ACATCCAT,0.0624
5,GAAACTAA,0.00343
6,AAATAAAT,0.241
7,AAATATTA,0.349
8,ATACATAA,0.285
9,CTTATTTC,0.251
10,ATGAAATA,0.288
11,TAACGCTA,0.023
12,GTGAGGCA,0.0355
13,AAGATACT,-0.0357
14,GCAAGTCC,-0.203
15,AAAGATGA,0.144
16,ATGAAAAA,0.278
17,TATGCAGA,0.0525
18,AATAGCTA,0.0193
19,ATACGTCA,0.0839
20,AGATAGCA,0.0137
21,CAATTTCA,0.0657
22,AAATGATC,-0.129
23,ATATATAA,0.295
24,CTAATCAA,0.219
25,CACAACAC,0.173

row,Sequence,PBM E-score
1,GGAAGGTA,-0.0252
2,GTTATAGA,0.0873
3,CGGCTGTA,-0.147
4,GGTACTGA,-0.124
5,ATTATTAC,0.269
6,GGATTGGA,0.19
7,GCAACATA,0.0566
8,AACTTATT,0.21
9,AATGCGCA,0.295
10,ACATTTTA,0.259
11,ACTAATAG,0.244
12,AAGAACAA,0.267
13,GAACATAA,0.134
14,TTAGTAAA,0.295
15,CAAGTTCA,-0.00101
16,GCTCTGTA,-0.055
17,ACTGACCG,-0.0919
18,ATTTAATC,0.212
19,GCGTAATA,0.305
20,ATAGAAAA,0.217
21,ACGATACC,0.157
22,TACAAATA,0.299
23,CCTTTATA,0.0052
24,AATACAAG,0.24
25,AAGTGTTA,0.112

row,Sequence,PBM E-score
1,AGTATGTG,0.203
2,AATAACAG,0.149
3,CTAGTCAA,-0.0259
4,CATAAGAA,0.21
5,GTTATTTA,0.165
6,AATGATAT,0.242
7,ATAATTTC,0.17
8,ATTGGGGC,-0.0386
9,ACGGTAGA,-0.0586
10,GTTATTCA,0.193
11,CATAACCA,0.0668
12,CGATCGAC,0.14
13,ACACCCTG,-0.133
14,CAAGTATA,-0.0229
15,CGTTTCCA,0.105
16,GGTCGCCA,-0.186
17,CAAAACTA,0.223
18,AAGCCTGG,-0.0378
19,CAACGATA,0.0838
20,AGACAAAA,0.0827
21,ACAGACAG,0.0669
22,AACAATTC,0.106
23,GTATATCA,0.0881
24,AATCAACG,0.109

# Reference: the supplement of paper PMC3334620
